Most compounds without a hit are left out; they make up all but 2.7% or so of the library.
HIV Env fusion – blocks HIV Env-driven cell-cell fusion; HeLa-JRFL Env/CEM21 cell fusion, luciferase; inhibition, % at 12.3 µM; 1.1% of 360,000 active; AID 651610;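 active = mean replicate inhibition score of at least 50 and every replicate individually at or above 50; inconclusive = only one of the two criteria met; inactive = mean below 50 and not all replicates reaching 50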
Wnt act – activators of Wnt/beta-catenin signaling; Wnt/beta-catenin reporter cell assay, activator, plate reader; activation, % at 9.35 µM; 1.2% of 300,000 active; AID 743398; in the data active = activation above about 30%, passing the limit was not always enough; inconclusive = no clear call, values can overlap the other calls
F508del corr – CFTR F508del correction in bronchial cells; CFBE cells, YFP halide quenching; stimulated with forskolin plus potentiator P3; % fluorescence drop versus neutral controls; activity (quench increase), % at 7.58 µM; 0.36% of 350,000 active;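 active = mean added fluorescence quench of at least 8% versus neutral control, with both replicates also reaching 8%; inconclusive = only one of the mean or replicate conditions met; inactive = mean below 8% and not both replicates reaching 8%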;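 note: cells transiently co-express mutant CFTR-F508del with the halide-sensitive YFP; corrector assay measuring rescue of mutant channel to the surface after 24 h compound exposure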
INS-1E GSIS act – GLuc luminescence reporter in INS-1E cells, primary screen for activators of glucose-dependent secretion of insulin; INS-1E GLuc reporter insulin secretion, 2-3 h; activation, % at 16.6 µM; 0.61% of 370,000 active; AID 743287;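 active = lowest replicate activation of at least 40%, so every replicate reaches that level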
MITF TRPM1 HTS – MITF TRPM1 promoter activation in melanoma cells; SK-MEL-5 TRPM1-promoter luciferase, 24 h; % of positive control, neutral wells = 0; AID 588334; activation, % at 12.5 µM; 0.75% of 300,000 active;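 active = mean activation of at least 80% with every replicate also reaching 80%; inconclusive = mean reaches 80% but some replicate falls short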
Hits are given with their value; n = inactive; u = inconclusive; x = no result shown; [ ] = dose if it differs, or a comment.

SMILES	HIV Env fusion	Wnt act	F508del corr	INS-1E GSIS act	MITF TRPM1 HTS
O=C(C[C@H]1CC[C@H]2[C@@H](COC[C@@H](O)CN2C(=O)c2ccc(F)cc2)O1)Nc1nccs1	x	x	n	n	x
O=C(N/N=C/c1ccc(Cl)cc1Cl)Nc1ccccc1	n	x	x	42	n
Cc1cc(Cl)ccc1OCCCC(=O)N1CCCCC1	x	x	x	n	100
CCS(=O)(=O)NCC[C@@H]1CC[C@H](NS(=O)(=O)c2cccc(Cl)c2)[C@H](CO)O1	n	x	n	n	x
COc1ccc(NC(=O)Nc2ccc3c(c2)CC(=O)N([C@H](C)CO)C[C@H](C)[C@H](CN(C)C(=O)NC(C)C)O3)cc1	n	x	n	n	x
CS(=O)(=O)NN1C(=O)c2ccccc2NC1c1cc2ccccc2nc1Cl (stereo not given)	n	52.1	n	n	n
CCC(=O)Nc1ccc2c(c1)C(=O)N(C)C[C@@H](OC)[C@H](C)CN(Cc1ccncc1)[C@@H](C)CO2	n	x	n	n	x
CC1(C)C2CCC1(C)C(OCCNCCOC(=O)Nc1ccccc1)C2 (stereo not given)	68.6	n	n	n	n
COc1ccccc1OCc1cc(C(=O)N2CC3C[C@@H]4CC2C[C@H](C3)C4)no1	n	n	n	n	89
Cc1cccc(CN2C(=O)CSc3ccc(C(=O)NC4CC4)cc32)c1	n	n	n	191	n
COCCOc1ccc(C(F)(F)F)cc1NC(=O)c1ccccc1F	n	n	x	50.3	n
O=C(NCCC1=CCCCC1)c1cc(S(=O)(=O)N2CCOCC2)ccc1Cl	n	n	n	n	n
O=C1N[C@H](Cc2ccccc2)COCc2cn(nn2)CC[C@H]1Cc1cccc(Cl)c1	x	x	x	n	x
CN(C)CC(=O)N1[C@@H](C#N)[C@H](c2ccccc2-c2cccc(C(=O)N(C)C)c2)[C@@H]1CO	x	x	n	n	x
O=C(Nc1ccc(Cl)cc1Cl)c1ccc2ncsc2c1	n	u	n	n	112
CN(C[C@H](Cc1ccccc1)N(CCN(CCc1ccccc1)N=O)N=O)N=O	n	n	n	n	n
CCOC(=O)C1CCCN(Cc2nc(N)nc(Nc3ccc(OC)cc3)n2)C1 (stereo not given)	70.5	x	x	n	n
COCCOc1ccc(C(F)(F)F)cc1NC(=O)c1ccc(C(F)(F)F)cc1	n	n	x	n	n
O=C1CS(=O)(=O)C(c2ccccc2)N1c1ccc(Cl)cc1 (stereo not given)	n	x	n	x	x
C[C@@H]1CN([C@H](C)CO)S(=O)(=O)c2ccc(-c3ccccc3)cc2O[C@H]1CN(C)Cc1ccccc1	55.1[16.7 µM]	x	n	n	x
CCCNC(=O)N(C)C[C@H]1Oc2cc(-c3ccccc3F)ccc2S(=O)(=O)N([C@H](C)CO)C[C@H]1C	n	x	n	n	x
CCOC(=O)C1CCN(C(=O)/C=C/c2ccccc2)CC1	n	45	n	n	n
COc1ccc(F)cc1-c1cc(C(=O)Nc2cccnc2)[nH]n1	n	n	n	n	x
CC(C)CCNC(=O)C1CC(c2cccc(F)c2)=NO1 (stereo not given)	n	n	n	n	n
O=[N+]([O-])c1ccc(COc2ccc(CN3CCCC3)cc2)cc1	n	n	n	n	100.5
SMILES	HIV Env fusion	Wnt act	F508del corr	INS-1E GSIS act	MITF TRPM1 HTS
Oc1ccccc1-c1cc(C(F)(F)C(F)F)nc(-c2ccccc2)n1	n	x	x	112	n
Cc1ccc2nc(Cc3ccc(N)cc3)[nH]c2c1	n	39.2	x	x	n
COc1ccc(-c2nc3c(s2)CN(S(C)(=O)=O)CC3)cc1OC	n	n	n	n	x
CC(C)NC(=O)N(C)C[C@@H]1Oc2ccc(NS(=O)(=O)c3ccc(F)cc3)cc2CC(=O)N([C@H](C)CO)C[C@H]1C	x	x	n	n	x
CC(=O)N1CCN(C(=O)CCc2nc3ccccc3c(=O)[nH]2)CC1	x	n	n	n	n
COCOc1cccc(CN2CCC(C)(Oc3cccc(C#N)c3)C2)c1 (stereo not given)	n	n	8.7	n	x
C[C@H]1CCCCO[C@H](CN(C)Cc2ccc(Cl)c(Cl)c2)[C@@H](C)CN([C@@H](C)CO)C(=O)c2cc(NS(=O)(=O)c3ccccc3)ccc2O1	x	x	n	n	x
Cc1cccc([C@@H]2[C@@H]3C(=O)N(Cc4ccccc4)C(=O)[C@@H]3[C@]3(C)C(=O)N(c4cccc(F)c4)C(=O)N23)c1	n	n	n	n	n
O=C(NCCc1c[nH]c2ccccc12)c1ccc2c(c1)OCO2	n	n	n	n	n

Screening results deposited in PubChem BioAssay by Broad Institute.
